This is a sample that favours compounds with a hit; in the whole collection about 0.59% have one here.
Mtb hypoxia rep – Mtb hypoxia fluorescent reporter inhibition. M. tuberculosis hypoxia-regulated fluorescent reporter, fluorescence. fluorescence inhibition, % (test concentration not listed). 300,000 compounds, 0.1% hits; in the data active means fluorescence inhibition mostly above about 23%, no sharp cut-off; inactive means mostly below about 17%
VHR inh abs – inhibitors of human VHR1 phosphatase (DUSP3); P51452; recombinant VHR phosphatase, pNPP absorbance; inhibition, % at 13.3 µM; 290,000 compounds, 0.52% hits; in the data active means inhibition above about 50%
Rv3671c protease – Rv3671c (M. tuberculosis) protease inhibition; P9WHR9; 320,000 compounds, 0.048% hits; inhibition, % at 5.96 µM; AID 2606;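 further: extracellular domain of Rv3671c used as enzyme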
Mtb betalactam – beta-lactam sensitization of Mtb H37Rv. M. tuberculosis H37Rv growth with meropenem, percent inhibition. inhibition, % at 25 µM. 330,000 compounds, 0.27% hits. AID 434955; call rule not given here;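 further: growth measured after seven days incubation then overnight dye step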
Mtb UGM inh – Mtb UDP-galactopyranose mutase inhibition; P9WIQ1; purified UGM, fluorescence polarization probe displacement; inhibition, % at 10 µM; 320,000 compounds, 0.06% hits; in the data active means inhibition above about 10%, passing the limit was not always enough
Target sequence (P9WIQ1 whole entry, looked up): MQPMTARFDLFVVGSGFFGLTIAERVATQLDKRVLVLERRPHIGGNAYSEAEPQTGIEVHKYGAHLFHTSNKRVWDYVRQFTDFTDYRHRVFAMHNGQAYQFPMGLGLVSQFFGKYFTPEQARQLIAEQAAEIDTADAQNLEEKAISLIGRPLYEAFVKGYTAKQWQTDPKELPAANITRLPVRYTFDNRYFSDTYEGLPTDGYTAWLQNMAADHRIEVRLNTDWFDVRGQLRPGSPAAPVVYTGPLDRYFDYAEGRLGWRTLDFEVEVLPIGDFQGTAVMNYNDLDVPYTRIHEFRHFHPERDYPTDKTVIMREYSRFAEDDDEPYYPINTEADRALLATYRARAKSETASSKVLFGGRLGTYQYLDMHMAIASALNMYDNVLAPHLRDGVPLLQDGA
Rv3671c confirm – Rv3671c protease inhibition, confirmation | shares compounds with Rv3671c protease | inhibition, % at 5.96 µM | 140 compounds, 40% hits
Numbers stand for hits. Unless noted, no stated cut-off is given here; in the data, active means inhibition above about 38%; inactive means the rest.

Screening COCCCNc1c2c3c(cccc3[nH]c1=O)C(=O)c1ccccc1-2 returned Mtb hypoxia rep inactive, VHR inh abs inactive, Rv3671c protease 137.3, Mtb betalactam inactive, Mtb UGM inh 101.9 and Rv3671c confirm 144.7.
Screening Cc1ccc(C2(C)NC(=O)N(CC(=O)Nc3ccc(N4CCOCC4)cc3N3CCOCC3)C2=O)cc1 (stereo unspecified) returned Rv3671c protease inactive, Mtb betalactam inactive and Mtb UGM inh inactive.
O=C(O)c1cc(O)c2c(c1)[C@@H]([C@H]1c3cc(C(=O)O)cc(O)c3C(=O)c3c(O[C@@H]4O[C@H](CO)[C@@H](O)[C@H](O)[C@H]4O)cccc31)c1cccc(O[C@@H]3O[C@H](CO)[C@@H](O)[C@H](O)[C@H]3O)c1C2=O was read as Rv3671c protease 71.3, Mtb betalactam inactive, Mtb UGM inh inactive and Rv3671c confirm inactive.
CCCCOc1cccc(C(=O)Nc2ccc(S(=O)(=O)Nc3cc(C)on3)cc2)c1 was read as Mtb hypoxia rep inactive, VHR inh abs inactive, Rv3671c protease inactive, Mtb betalactam inactive and Mtb UGM inh inactive.
`Cc1sc(-c2ccncc2)nc1OC(=O)c1ccccc1` gave Mtb hypoxia rep inactive, VHR inh abs inactive, Rv3671c protease 44.1, Mtb betalactam inactive, Mtb UGM inh inactive and Rv3671c confirm 60.9.
Screening COc1ccc(C(O)(CCN2CCCCC2)C2CCCCC2)cc1 (stereo unspecified) returned Mtb hypoxia rep inactive, VHR inh abs inactive, Rv3671c protease inactive, Mtb betalactam inactive and Mtb UGM inh inactive.
For O=C(CN1C(=O)CSc2ccc(S(=O)(=O)N3CCCCC3)cc21)NCc1ccccc1 the results were Mtb hypoxia rep inactive, VHR inh abs inactive, Rv3671c protease inactive, Mtb betalactam inactive and Mtb UGM inh inactive.
For O=C1C(CSCc2ccccc2)NC(=S)N1c1ccccc1 (stereo unspecified) the results were Mtb hypoxia rep inactive, VHR inh abs inactive, Rv3671c protease 98.1, Mtb betalactam inactive, Mtb UGM inh inactive and Rv3671c confirm 59.5.
`O=C(O)C1Nc2c(O)cc(Cl)c([N+](=O)[O-])c2C2C=CCC12` (stereo unspecified) gave Mtb hypoxia rep inactive, VHR inh abs inactive, Rv3671c protease 49.2, Mtb betalactam inactive, Mtb UGM inh inactive and Rv3671c confirm inactive.
Screening COc1cc(C=NNc2ccc(S(=O)(=O)Nc3ccccc3C(=O)O)cc2[N+](=O)[O-])ccc1O returned Mtb hypoxia rep inactive, Rv3671c protease 47.1, Mtb betalactam inactive, Mtb UGM inh inactive and Rv3671c confirm 41.6.
`CCCCNC(=O)COC(=O)c1ccc(Cl)c(S(N)(=O)=O)c1` gave VHR inh abs inactive, Rv3671c protease 43.4, Mtb betalactam inactive, Mtb UGM inh inactive and Rv3671c confirm inactive.
Screening Cc1cc(O)ccc1N=Cc1c(C(F)(F)F)[nH][nH]c1=O returned Mtb hypoxia rep inactive, VHR inh abs inactive, Rv3671c protease 98.7, Mtb betalactam inactive, Mtb UGM inh inactive and Rv3671c confirm inactive.
COc1ccc(C(=O)OCC(=O)NC(=O)NC(C)C)cc1OC was read as Mtb hypoxia rep inactive, VHR inh abs inactive, Rv3671c protease inactive, Mtb betalactam inactive and Mtb UGM inh inactive.
Cc1ccc(O)c(CNc2nc3ccccc3n2C(C)C)c1 was read as VHR inh abs inactive, Rv3671c protease inactive, Mtb betalactam inactive and Mtb UGM inh inactive.
Screening C[C@H](CO)N1C[C@H](C)[C@@H](CN(C)Cc2ccc(C(=O)O)cc2)Oc2ccc(NC(=O)Cn3cnnn3)cc2C1=O returned Mtb hypoxia rep inactive, Rv3671c protease inactive and Mtb betalactam inactive.
Screening Cc1cc(C(=O)Nc2ccc(F)cc2C)n(-c2ccccc2)n1 returned Mtb hypoxia rep inactive, VHR inh abs inactive, Rv3671c protease inactive, Mtb betalactam inactive and Mtb UGM inh inactive.
Screening CS(=O)(=O)N1CCN(c2ccc([N+](=O)[O-])c(NCc3ccccc3)c2)CC1 returned Mtb hypoxia rep inactive, VHR inh abs inactive, Rv3671c protease inactive, Mtb betalactam inactive and Mtb UGM inh inactive.
For Cc1ccc(-c2cc(C(F)F)nc(S(C)(=O)=O)n2)cc1 the results were Mtb hypoxia rep inactive, VHR inh abs inactive, Rv3671c protease inactive, Mtb betalactam inactive and Mtb UGM inh inactive.
COC(=O)NN=Cc1cn(CCOc2ccccc2)c2ccccc12 was read as Mtb hypoxia rep inactive.
`O=c1cc[nH]c2c1ccc1c(=O)cc[nH]c12` gave Mtb hypoxia rep inactive, VHR inh abs inactive, Rv3671c protease 50.2, Mtb betalactam inactive, Mtb UGM inh inactive and Rv3671c confirm inactive.

From PubChem BioAssay
